# Only a selection was taken, and the strongest signals are over-represented in it overall.
# B1: MXA PilAct-eGFP (Myxococcus xanthus), Q59589 (protein)
# chain: MRVSRFNPRNRGFTLIELMIVVAIIGILAAIAIPNFIKFQARSKQSEAKTNLKALYTAQKSFFSEKDRYSDFANEIGFAPERGNRYGYRVSAAAGDCEVRNAADLPVPAAGVPCISNDSFRFGANSAIDDPTPVVARFVPQGAAGWNTTLGVQPTIADCPNCNFFAGARGNADNEATFDDWVIAGFEGSGQVGPCSEAGNVASGTPYNTRNDVACDGAAQ
# Columns and labels:
# Assay in all cases: glycan array binding signal (z-score within array); higher = stronger binding
# Conditions in all cases: glycan notation: IUPAC condensed, linker removed
# GalNAc(a1-3)GalNAc = target: GalNAc(a1-3)GalNAc
# Summary of the method: (§1)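 The Consortium for Functional Glycomics database supplied 3228 glycan arrays, of which those lacking an available protein sequence were dropped. The binding signal, a within-array Z-score, was averaged across arrays of the same protein sequence and across linkers. Negative scores can be read as non-binding.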
# GalNAc6S(b1-4)GlcNAc = target: GalNAc6S(b1-4)GlcNAc
# Summary of the method: as §1
# Glc(b1-6)Glc = target: Glc(b1-6)Glc
# Summary of the method: as §1
# [1] = target: GlcNAc(a1-3)Gal(b1-4)GlcNAc
# Summary of the method: as §1
# [2] = target: GlcNAc(a1-4)Gal(b1-4)GlcNAc(b1-3)Gal(b1-4)GlcNAc(b1-3)Gal(b1-4)GlcNAc
# Summary of the method: as §1
# [3] = target: GlcNAc(a1-4)Gal(b1-4)GlcNAc(b1-3)Gal(b1-4)[Fuc(a1-3)]GlcNAc(b1-3)Gal(b1-4)[Fuc(a1-3)]GlcNAc
# Summary of the method: as §1
# [4] = target: GlcNAc(b1-2)Man(a1-3)[GlcNAc(b1-2)Man(a1-6)]Man(b1-4)GlcNAc(b1-4)GlcNAc
# Summary of the method: as §1
# [5] = target: GlcNAc(b1-3)Gal(b1-4)GlcNAc(b1-3)Gal(b1-4)GlcNAc(b1-3)Gal(b1-4)GlcNAc(b1-2)Man(a1-3)[GlcNAc(b1-3)Gal(b1-4)GlcNAc(b1-3)Gal(b1-4)GlcNAc(b1-3)Gal(b1-4)GlcNAc(b1-2)Man(a1-6)]Man(b1-4)GlcNAc(b1-4)GlcNAc
# Summary of the method: as §1
# [6] = target: GlcNAc(b1-3)Gal(b1-4)GlcNAc(b1-3)Gal(b1-4)GlcNAc(b1-3)Gal(b1-4)GlcNAc(b1-3)Gal(b1-4)GlcNAc(b1-2)[GlcNAc(b1-3)Gal(b1-4)GlcNAc(b1-3)Gal(b1-4)GlcNAc(b1-3)Gal(b1-4)GlcNAc(b1-3)Gal(b1-4)GlcNAc(b1-6)]Man(a1-6)[GlcNAc(b1-3)Gal(b1-4)GlcNAc(b1-3)Gal(b1-4)GlcNAc(b1-3)Gal(b1-4)GlcNAc(b1-3)Gal(b1-4)GlcNAc(b1-2)Man(a1-3)]Man(b1-4)GlcNAc(b1-4)[Fuc(a1-6)]GlcNAc
# Summary of the method: as §1
# [7] = target: GlcNAc(b1-3)Gal(b1-4)GlcNAc(b1-3)[GlcNAc(b1-3)Gal(b1-4)GlcNAc(b1-3)]GalNAc
# Summary of the method: as §1
# Kdn(a2-3)Gal(b1-3)GlcNAc = target: Kdn(a2-3)Gal(b1-3)GlcNAc
# Summary of the method: as §1
# Kdn(a2-3)Gal(b1-4)GlcNAc = target: Kdn(a2-3)Gal(b1-4)GlcNAc
# Summary of the method: as §1
# [8] = target: Man(a1-3)[Man(a1-6)]Man(a1-6)[Man(a1-3)]Man(b1-4)GlcNAc(b1-4)GlcNAc
# Summary of the method: as §1
# [9] = target: Neu5Ac(a2-3)Gal(b1-3)GlcNAc(b1-6)GalNAc
# Summary of the method: as §1
# [10] = target: Neu5Ac(a2-3)Gal(b1-3)[Fuc(a1-4)]GlcNAc
# Summary of the method: as §1
# [11] = target: Neu5Ac(a2-3)Gal(b1-4)[Fuc(a1-3)]GlcNAc
# Summary of the method: as §1
# [12] = target: Neu5Ac(a2-3)Gal(b1-4)[Fuc(a1-3)]GlcNAc(b1-3)Gal(b1-4)GlcNAc
# Summary of the method: as §1
# [13] = target: Neu5Ac(a2-6)Gal(b1-4)GlcNAc(b1-2)Man(a1-3)[GlcNAc(b1-4)][Neu5Ac(a2-6)Gal(b1-4)GlcNAc(b1-2)Man(a1-6)]Man(b1-4)GlcNAc(b1-4)GlcNAc
# Summary of the method: as §1
# [14] = target: Neu5Ac(a2-6)Gal(b1-4)GlcNAc(b1-2)Man(a1-3)[Man(a1-6)]Man(b1-4)GlcNAc(b1-4)GlcNAc
# Summary of the method: as §1
# [15] = target: Neu5Ac(a2-6)Gal(b1-4)GlcNAc(b1-2)Man(a1-6)Man(b1-4)GlcNAc(b1-4)GlcNAc
# Summary of the method: as §1
# [16] = target: Neu5Ac(a2-6)Gal(b1-4)GlcNAc(b1-2)[Neu5Ac(a2-6)Gal(b1-4)GlcNAc(b1-4)]Man(a1-3)[GlcNAc(b1-4)][Neu5Ac(a2-6)Gal(b1-4)GlcNAc(b1-2)[Neu5Ac(a2-6)Gal(b1-4)GlcNAc(b1-6)]Man(a1-6)]Man(b1-4)GlcNAc(b1-4)GlcNAc
# Summary of the method: as §1
# [17] = target: Neu5Ac(a2-6)Gal(b1-4)GlcNAc(b1-2)[Neu5Ac(a2-6)Gal(b1-4)GlcNAc(b1-4)]Man(a1-3)[GlcNAc(b1-4)][Neu5Ac(a2-6)Gal(b1-4)GlcNAc(b1-4)Man(a1-6)]Man(b1-4)GlcNAc(b1-4)GlcNAc
# Summary of the method: as §1
# [18] = target: Neu5Ac(a2-6)GlcNAc(b1-4)GlcNAc(b1-4)GlcNAc
# Summary of the method: as §1
# [19] = target: Neu5Ac(a2-8)Neu5Ac(a2-3)[GalNAc(b1-4)]Gal(b1-4)Glc
# Summary of the method: as §1
# [20] = target: Neu5Ac9Ac(a2-3)Gal(b1-3)GlcNAc
# Summary of the method: as §1
# [21] = target: Neu5Gc(a2-3)Gal(b1-3)GlcNAc
# Summary of the method: as §1
binder,measurement,setting,value
B1,glycan array binding signal (z-score),GalNAc(a1-3)GalNAc,-1.12
same,glycan array binding signal (z-score),GalNAc6S(b1-4)GlcNAc,0.26
same,glycan array binding signal (z-score),Glc(b1-6)Glc,1.37
same,glycan array binding signal (z-score),[1],-0.245
same,glycan array binding signal (z-score),[2],0.596
same,glycan array binding signal (z-score),[3],1.45
same,glycan array binding signal (z-score),[4],0.002
same,glycan array binding signal (z-score),[5],3.99
same,glycan array binding signal (z-score),[6],3.85
same,glycan array binding signal (z-score),[7],-0.168
same,glycan array binding signal (z-score),Kdn(a2-3)Gal(b1-3)GlcNAc,0.462
same,glycan array binding signal (z-score),Kdn(a2-3)Gal(b1-4)GlcNAc,-0.846
same,glycan array binding signal (z-score),[8],-0.784
same,glycan array binding signal (z-score),[9],-0.507
same,glycan array binding signal (z-score),[10],-0.236
same,glycan array binding signal (z-score),[11],-0.025
same,glycan array binding signal (z-score),[12],-0.9
same,glycan array binding signal (z-score),[13],-1.03
same,glycan array binding signal (z-score),[14],3.09
same,glycan array binding signal (z-score),[15],2.91
same,glycan array binding signal (z-score),[16],-0.369
same,glycan array binding signal (z-score),[17],-0.544
same,glycan array binding signal (z-score),[18],-0.645
same,glycan array binding signal (z-score),[19],3.6
same,glycan array binding signal (z-score),[20],4.29
same,glycan array binding signal (z-score),[21],0.057

# From the supplement of paper PMC8728848
